Out of some 16,000 compounds screened, about 4,000 (25%) were called active. Not shown: some 26% with an inconclusive outcome. Calls come from the whole dose curve; as a rule, active = well fitted curve in the direction sought with a large enough effect; inconclusive = small, poorly fitted or top-dose-only effect, or effect the other way; inactive = no such curve, though single readings can be large or run the other way. A selection follows.
% is set by controls: 0 for no effect and ±100 for the full control effect.

For this assay, the target named is Cytochrome P450 2C9 (Homo sapiens) (UniProt P11712). Nature of the assay: Cytochrome panel assay with activity outcomes. Conditions: recombinant CYP, pro-luciferin dealkylation, luminescence, p450-cyp2c9; series mostly up to 57.1 µM; activity, negative = inhibition: at the top concentration.
Sequence of Cytochrome P450 2C9 (Homo sapiens) (P11712 whole entry, looked up): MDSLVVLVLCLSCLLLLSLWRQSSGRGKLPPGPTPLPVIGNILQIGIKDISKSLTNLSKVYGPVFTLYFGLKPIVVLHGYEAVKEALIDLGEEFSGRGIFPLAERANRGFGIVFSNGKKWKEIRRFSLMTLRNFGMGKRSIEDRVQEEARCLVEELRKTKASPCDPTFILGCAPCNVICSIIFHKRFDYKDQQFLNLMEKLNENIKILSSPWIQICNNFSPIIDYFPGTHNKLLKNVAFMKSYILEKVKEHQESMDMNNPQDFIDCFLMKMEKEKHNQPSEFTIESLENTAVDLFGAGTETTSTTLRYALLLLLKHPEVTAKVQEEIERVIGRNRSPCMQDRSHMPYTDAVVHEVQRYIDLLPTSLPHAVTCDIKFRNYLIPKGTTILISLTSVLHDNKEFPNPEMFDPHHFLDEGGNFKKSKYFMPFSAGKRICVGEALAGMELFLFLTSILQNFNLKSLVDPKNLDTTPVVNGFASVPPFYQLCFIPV
Regarding `CCOc1ccc(C(=O)Nc2cnn(Cc3ccc(Cl)c(Cl)c3)c2)cc1`, the AC50 was 17.8 µM (active). Take `CCN1CCN(c2nn3c(=O)c4ccccc4nc3c3ccccc23)CC1`: the “activity, negative = inhibition” value is -10.3% (inactive). Take `Cc1ccc(C2=NN(S(C)(=O)=O)C(c3cccs3)C2)cc1` (centres undefined): the half-maximal activity concentration (AC50) was 11.2 µM (active). With `Cc1c(C(=O)Nc2cccc(C(F)(F)F)c2)oc2ccc(S(=O)(=O)N3CCOCC3)cc12`, the AC50 is 1.41 µM (active). As for `COc1ccc(/C=C/C(=O)Nc2ccccc2C(=O)N2CCCC2)cc1`, the AC50 was 15.8 µM (active). On the same count and under the same terms, the value for `O=C(OCCNC(=O)c1ccc2ccccc2n1)c1ccc(F)cc1` was 10 µM (active).

In the case of `CCc1cc2c(nc1CC)CCN(CC/C(C)=N/O[C@@H]1O[C@H](COC(C)=O)[C@H](OC(C)=O)[C@H](OC(C)=O)[C@H]1OC(C)=O)C2`, the activity, negative = inhibition is 1.56% [at 11.4 µM] (inactive). On the same count and under the same terms, the value for `COCCNc1nc(-c2ccccc2Cl)nc2ccccc12` was 0.695% [at 2.29 µM] (inactive); that for `Cc1noc(C)c1-c1nc(NC2CCNCC2)c2ccccc2n1` was 13% [at 2.29 µM] (inactive). Take `COC(=O)[C@H](N)Cc1ccc(Cl)cc1`: the “activity, negative = inhibition” value is -6.72% (inactive).

With `CN(C)CCOC(=O)C1(c2ccccc2)CCOCC1`, the “activity, negative = inhibition” value is -19.5% (inactive). On the same count and under the same terms, the value for `O=C(CN1CCCCC1)Nc1cccc([N+](=O)[O-])c1` was -20.2% (inactive). Turning to `NCCCCN`, the “activity, negative = inhibition” value was 14.3% (inactive). Regarding `Cc1ccc2[nH]c3c(c2c1)CN(C(=O)CN1c2ccc(F)cc2CCC1C)CC3` (centres undefined), the concentration at half-maximal activity (AC50) was 10 µM (active).

`C#CCCCO/N=C1/C[C@@H](O)[C@@H](O)[C@@H]2[C@@H]3C(=O)N(Cc4ccccc4)C(=O)[C@H]3CC[C@H]12`: the activity, negative = inhibition was -13.5% [at 11.4 µM] (inactive). Take `O=C(c1csnn1)N1CCC2(CC1)CCN(c1ncccn1)CC2`: the “activity, negative = inhibition” value was 6.9% (inactive). Turning to `Cc1c(C(=O)N/N=C/c2ccccc2)sc(=S)n1C`, the “activity, negative = inhibition” value is -34% (inactive). As to `COC(=O)[C@@]1(Cc2ccc(F)cc2)[C@H]2c3cc(C(=O)N4CCCC4)n(CCc4ccc(O)c(O)c4)c3C[C@H]2CN1C(=O)c1ccccc1`, the AC50 is 3.16 µM (active). Still for that read-out and setting: the value for `COCCn1c(=O)c(-c2ccccc2)nc2cnc(Oc3ccc(OC)cc3)nc21` was 10 µM (active). For `Cn1c(=O)[nH]c2ncn(C)c2c1=O`, the “activity, negative = inhibition” value is 4.36% (inactive).

For the molecule `COC(=O)CSc1cc(C(F)(F)F)nc(-c2ccccn2)n1`, the “activity, negative = inhibition” value is -26% (inactive). Consider `Cc1ccc(-n2ncc(N(C)C)c(Cl)c2=O)cc1`, for which the “activity, negative = inhibition” value is -24.9% (inactive). Regarding `O=S(=O)(Cc1cc(Oc2ccccc2)nc(-c2ccccc2)n1)c1ccccc1`, the AC50 was 0.891 µM (active). On the same count and under the same terms, next, `COc1ccccc1OCCCOc1ccc([N+](=O)[O-])cc1Cl`: 11.2 µM (active). As to `Clc1ccc(Sc2ccc(/C=N/n3cnnc3)o2)cc1`, the AC50 is 7.94 µM (active).

Turning to `CCCCCOc1ccc(NC(=O)C(=O)NCCC2=CCCCC2)cc1`, the “activity, negative = inhibition” value was -0.0982% (inactive). As for `CCOC(=O)C1=C(C)C(c2ccccc2OC)NC(=S)N1` (centres undefined), the AC50 was 15.8 µM (active).

As to `CCCS(=O)(=O)N1CCCC(C(=O)NCCCN2CCN(c3ccc(F)cc3)CC2)C1` (centres undefined), the “activity, negative = inhibition” value was 2.11% (inactive).

As to `COCCOC(=O)C1=C(C)NC(=O)N(C(C)=O)C1c1ccc(Cl)cc1` (centres undefined), the AC50 was 4.47 µM (active). Same read-out and setting: the value for `Cc1nc2cnc(Oc3ccccc3)nc2n(CCc2ccccc2)c1=O` was “inactive”. Regarding `CCNC(=S)NNC(=O)Cc1ccccc1`, the “activity, negative = inhibition” value was -11.7% (inactive). On the same count and under the same terms, the value for `C1CCc2nnnn2CC1` was -7.69% [at 25.6 µM] (inactive). For the molecule `Cn1ccnc1C[C@@](C)(O)c1ccccc1`, the activity, negative = inhibition was 4.93% [at 11.4 µM] (inactive). In the case of `CC(=O)Nc1nnc(S(N)(=O)=O)s1`, the activity, negative = inhibition is -15.9% [at 25.6 µM] (inactive). For the molecule `COc1cccc(/C=N\NC(=O)c2cc(OCC(F)(F)F)ccc2OCC(F)(F)F)c1`, the “activity, negative = inhibition” value is -8.34% (inactive). Still for that read-out and setting: next, `CC1CN(C2CCN(C(=O)c3cccc(Cl)c3)CC2)CC(C)O1` (centres undefined): -23.4% (inactive); `O=[N+]([O-])c1cccc(-c2nc(-c3ccccc3)c(-c3cccs3)[nH]2)c1`: -24.6% (inactive); `NC(=S)SCCC(=O)O`: -6.98% [at 11.4 µM] (inactive). For `Cc1nc(Cl)c(C#N)cc1-c1ccccc1`, the AC50 was 10 µM (active).

`CC(C)NC[C@@H](O)c1ccc(O)c2ncccc12`: the activity, negative = inhibition is 11% [at 11.4 µM] (inactive). Same read-out and setting: the value for `CCOC(=O)c1[nH]c2cc(OC)c(OC)cc2c1NC(=O)c1ccc2c(c1)OCO2` was 8.15% (inactive); that for `COC(=O)c1ccc(C2C(Oc3ccccc3)C(=O)N2CCc2ccc(OC)c(OC)c2)cc1` (centres undefined) was -16.8% (inactive); that for `O=C(NCC1CCCO1)C(c1cccnc1)N(C(=O)Cc1cccs1)c1cccnc1` (centres undefined) was 1.15% (inactive). Turning to `COC(=O)[C@@]1(Cc2ccc(F)cc2)[C@H]2c3cc(C(=O)N4CCCC4)n(CCc4ccc(OC)c(Br)c4)c3C[C@H]2CN1C(=O)c1ccccc1`, the AC50 is 3.16 µM (active).

As for `Brc1ccc(-c2nnc(-c3ccccc3)c(N3CCSCC3)n2)cc1`, the half-maximal activity concentration (AC50) was 10 µM (active).

On to `O=C(COc1cccc2ccccc12)N1c2ccccc2CCc2ccccc21`, for which the AC50 is 2.82 µM (active). For the molecule `c1ccc(CNc2ccnc(-c3ccoc3)n2)cc1`, the activity, negative = inhibition was -18.3% [at 2.29 µM] (inactive). In the case of `O=c1c(-c2ccc(F)cc2)nc2cnc(Nc3ccccc3)nc2n1Cc1cccs1`, the AC50 entry was “inactive”. As for `COc1ccc(NC(=O)c2ccc(-c3ccc(-c4noc(C)n4)cc3C)cc2)cc1OCCN(C)C`, the “activity, negative = inhibition” value is -5.88% (inactive).

Source of the values: PubChem BioAssay AID1851 (National Center for Advancing Translational Sciences (NCATS), 2009).
